# Whole data set: some 16,000 sequences, median “rpm ratio (pull-down/input)” near 0.5, cut for the highest 2% near 5.5. The entries come from a sample that favours the highest values as a whole.
# Target: T1, MBP-FoxP3dN (Mus musculus, UniProt Q99JB6 188-423)
# T1 sequence: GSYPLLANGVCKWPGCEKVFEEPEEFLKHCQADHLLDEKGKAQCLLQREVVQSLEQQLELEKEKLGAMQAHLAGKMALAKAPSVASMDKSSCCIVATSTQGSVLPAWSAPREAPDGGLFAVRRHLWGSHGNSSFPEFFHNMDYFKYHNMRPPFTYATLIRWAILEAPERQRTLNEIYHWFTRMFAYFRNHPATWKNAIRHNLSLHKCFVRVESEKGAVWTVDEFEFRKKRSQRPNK
# Assay: PD-seq (MBP pull-down with sequencing); 20 mM Tris-HCl pH 7.5, 100 mM NaCl, 1.5 mM MgCl2, 0.4 uM protein, 0.1 uM dsDNA library, 30 min, room temperature, amylose pull-down; high values mean tight binding
# Conditions: protein: recombinant; tags: His6-MBP; chain copies: 2; dsDNA, one strand shown
# Method in brief: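 A fragment of mouse FoxP3 or FoxP1 without its N-terminus, carrying a His6-MBP tag and produced in E. coli, was combined at 0.4 µM with a 0.1 µM degenerate double-stranded DNA library filled in with Klenow. The mixture sat for 30 min at room temperature in Tris pH 7.5 buffer containing NaCl and MgCl2. Protein–DNA complexes were captured on amylose resin, washed three times, and the DNA was freed with proteinase K, barcoded by PCR and sequenced on Illumina. Binding is expressed as reads-per-million enrichment of pull-down over input, with replicates pooled.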
row,Sequence,binding signal
1,GATGATTGTTCTCCCAGCTGATGAATTACTTACATCGAGTAAACAAATTTTCCTAATCTTTCTGTTCAAGCGCCATCTAC,0.574 RPM ratio (pull-down/input)
2,GATGATTGTTCTCCCAGCTGATGAATTGGGCCGGTCGAGTAAACAAATTTTCCTAATCTTTCTGTTCAAGCGCCATCTAC,0.372 RPM ratio (pull-down/input)
3,GATGATTGTTCTCCCAGCTGATGAATTCTGTGTATCGAGTAAACAAATTTTCCTAATCTTTCTGTTCAAGCGCCATCTAC,5.85 RPM ratio (pull-down/input)
4,GATGATTGTTCTCCCAGCTGATGAATTGACGTCTTCGAGTAAACAAATTTTCCTAATCTTTCTGTTCAAGCGCCATCTAC,0.448 RPM ratio (pull-down/input)
5,GATGATTGTTCTCCCAGCTGATGAATTAAGTCGCTCGAGTAAACAAATTTTCCTAATCTTTCTGTTCAAGCGCCATCTAC,0.441 RPM ratio (pull-down/input)
6,GATGATTGTTCTCCCAGCTGATGAATTATGTATTTCGAGTAAACAAATTTTCCTAATCTTTCTGTTCAAGCGCCATCTAC,4.76 RPM ratio (pull-down/input)
7,GATGATTGTTCTCCCAGCTGATGAATTGTTTTTTTCGAGTAAACAAATTTTCCTAATCTTTCTGTTCAAGCGCCATCTAC,4.84 RPM ratio (pull-down/input)
8,GATGATTGTTCTCCCAGCTGATGAATTTTTTGAGTCGAGTAAACAAATTTTCCTAATCTTTCTGTTCAAGCGCCATCTAC,0.237 RPM ratio (pull-down/input)
9,GATGATTGTTCTCCCAGCTGATGAATTGTGCCATTCGAGTAAACAAATTTTCCTAATCTTTCTGTTCAAGCGCCATCTAC,6.37 RPM ratio (pull-down/input)
10,GATGATTGTTCTCCCAGCTGATGAATTCCGGGTGTCGAGTAAACAAATTTTCCTAATCTTTCTGTTCAAGCGCCATCTAC,0.669 RPM ratio (pull-down/input)
11,GATGATTGTTCTCCCAGCTGATGAATTGATAGATTCGAGTAAACAAATTTTCCTAATCTTTCTGTTCAAGCGCCATCTAC,0.495 RPM ratio (pull-down/input)
12,GATGATTGTTCTCCCAGCTGATGAATTATGATGGTCGAGTAAACAAATTTTCCTAATCTTTCTGTTCAAGCGCCATCTAC,1.33 RPM ratio (pull-down/input)
13,GATGATTGTTCTCCCAGCTGATGAATTCATCTCATCGAGTAAACAAATTTTCCTAATCTTTCTGTTCAAGCGCCATCTAC,0.393 RPM ratio (pull-down/input)
14,GATGATTGTTCTCCCAGCTGATGAATTTTGCATCTCGAGTAAACAAATTTTCCTAATCTTTCTGTTCAAGCGCCATCTAC,7.18 RPM ratio (pull-down/input)
15,GATGATTGTTCTCCCAGCTGATGAATTTATGATATCGAGTAAACAAATTTTCCTAATCTTTCTGTTCAAGCGCCATCTAC,1.11 RPM ratio (pull-down/input)
16,GATGATTGTTCTCCCAGCTGATGAATTCGTGTATTCGAGTAAACAAATTTTCCTAATCTTTCTGTTCAAGCGCCATCTAC,2.95 RPM ratio (pull-down/input)
17,GATGATTGTTCTCCCAGCTGATGAATTGTGTTTCTCGAGTAAACAAATTTTCCTAATCTTTCTGTTCAAGCGCCATCTAC,4.32 RPM ratio (pull-down/input)
18,GATGATTGTTCTCCCAGCTGATGAATTGAGCTGGTCGAGTAAACAAATTTTCCTAATCTTTCTGTTCAAGCGCCATCTAC,0.419 RPM ratio (pull-down/input)
19,GATGATTGTTCTCCCAGCTGATGAATTATTGCAGTCGAGTAAACAAATTTTCCTAATCTTTCTGTTCAAGCGCCATCTAC,1.18 RPM ratio (pull-down/input)
20,GATGATTGTTCTCCCAGCTGATGAATTGCATCCATCGAGTAAACAAATTTTCCTAATCTTTCTGTTCAAGCGCCATCTAC,5.42 RPM ratio (pull-down/input)
21,GATGATTGTTCTCCCAGCTGATGAATTACCTGCTTCGAGTAAACAAATTTTCCTAATCTTTCTGTTCAAGCGCCATCTAC,0.326 RPM ratio (pull-down/input)
22,GATGATTGTTCTCCCAGCTGATGAATTGCATTCGTCGAGTAAACAAATTTTCCTAATCTTTCTGTTCAAGCGCCATCTAC,3.88 RPM ratio (pull-down/input)

# From publication PMC12820563, “FoxP3 forms a head-to-head dimer in vivo and stabilizes its multimerization on adjacent microsatellites”
